Compound activity deposited in PubChem BioAssay by National Center for Advancing Translational Sciences (NCATS).
Only some compounds are listed: those with a hit (about 3.2% of all), similar ones and a draw of the others.
AmpC inh no detg: AmpC beta-lactamase inhibition without detergent; P00811; AmpC nitrocefin hydrolysis, absorbance 480 nm, 0.0001% Triton; Potency, µM (highest dose often 57.1 µM), without a hit: at the highest dose activity change, negative = inhibition, usual class: inhibitors; 330,000 tested, 0.52% active;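 also: plate controls were no compound for no effect and no enzyme for full effect; nearly all actives have a fitted effect of over 20% in size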
Target sequence (P00811 whole entry, looked up): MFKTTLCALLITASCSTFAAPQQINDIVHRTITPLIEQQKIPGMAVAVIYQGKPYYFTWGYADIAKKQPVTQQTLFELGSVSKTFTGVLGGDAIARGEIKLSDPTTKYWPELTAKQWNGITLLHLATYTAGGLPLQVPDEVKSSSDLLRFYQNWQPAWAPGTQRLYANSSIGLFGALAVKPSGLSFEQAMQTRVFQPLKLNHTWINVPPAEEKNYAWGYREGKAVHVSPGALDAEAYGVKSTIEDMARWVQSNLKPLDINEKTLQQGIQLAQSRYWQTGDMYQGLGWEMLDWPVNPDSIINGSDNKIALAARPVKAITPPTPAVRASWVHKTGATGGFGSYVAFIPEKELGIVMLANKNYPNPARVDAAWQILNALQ
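20 mM phosphate pH 7.0 + 0.01% (detergent screen) or 0.0001% Triton X-100; 5.3 nM AmpC reagent; cpd preinc 15 min RT; nitrocefin (800 uM stock) to start; A480 q20 s × 4 min; Activity was normalised to no-enzyme and no-compound control wells.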
RE007 growth inh: less growth of the S. pombe RE007 Vpr strain; S. pombe RE007 Vpr strain, BacTiter-Glo ATP luminescence, 24 h; Potency, µM (top dose mostly 92.2 µM), for the others: at the highest dose activity change, negative = less growth, usual class: inhibitors; 360,000 tested, 0.21% active; AID 651644; active = well fitted falling curve with a large enough effect; inconclusive = small, poorly fitted or top-dose-only effect; inactive = no such curve, though single readings can be large or run the other way; also: nearly all actives have a fitted effect of over 50% in size
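Fission yeast strain RE007, carrying one chromosomally integrated HIV-1 vpr copy, was seeded at OD 0.01 in PMG+AL medium with 23 nL pinned compound. After 24 h at 30 °C and 99% humidity, viability was read by BacTiter-Glo luminescence.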
AmpC inh detg: AmpC beta-lactamase inhibition with detergent present | AmpC hydrolysis of nitrocefin, absorbance 480 nm, 0.01% Triton | Potency, µM (titrated, usually from 114 µM), for inactives: at the highest dose activity change, negative = inhibition, most hits filed as inhibitors | 370,000 tested, 0.041% active;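 also: 0% = no-compound wells and -100% = no-enzyme wells; nearly all actives have a fitted effect of over 25% in size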
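20 mM phosphate pH 7.0 + 0.01% (detergent screen) or 0.0001% Triton X-100; 5.3 nM AmpC reagent; cpd preinc 15 min RT; nitrocefin (800 uM stock) to start; A480 q20 s × 4 min; Activity was normalised to no-enzyme and no-compound control wells.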
AMA1-RON2 inh: disrupts binding of P. falciparum AMA1 to RON2 | 360,000 tested, 0.2% active | AlphaScreen AMA1-biotinylated RON2 peptide binding | AID 720542 | Potency, µM (doses to about 58.2 µM), inactives show at the highest dose activity change, negative = inhibition, actives largely listed as inhibitors;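 also: 0% = vehicle wells and -100% = peptide control; nearly all actives have a fitted effect of over 45% in size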
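AMA1 (3D7) with his tag at 25 nM final met compounds first, then biotinylated RON2 peptide at 25 nM; detection used donor plus acceptor beads, 10 µg/mL apiece, read by AlphaScreen after 30 min at room temperature.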
Sm TGR inh: blocks Schistosoma mansoni thioredoxin glutathione reductase | Potency, µM (titrated, usually from 114 µM), for inactives: at the top dose activity change, negative = inhibition, usual class: inhibitors | purified TGR, DTNB reduction, TNB absorbance 405 nm | 360,000 tested, 3% active | Q962Y6; also: nearly all actives have a fitted effect of over 60% in size
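First, TGR (20 nM dispensed) and NADPH were mixed with compound. Second, a 15 min room-temperature incubation followed. Third, further NADPH and then DTNB were added to start the reaction. Finally, TNB absorbance was monitored kinetically.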
Active calls of the source: *; ? = inconclusive; · = no result given; [ ] = remark or other dose. Unless noted, calls follow the shape of the dose curve; as a rule, active = well fitted curve in the direction sought with a large enough effect; inconclusive = small, poorly fitted or top-dose-only effect, or another doubt; inactive = no such curve, though single readings can be large; an effect the other way counts as inactive or inconclusive. Unless noted, % is scaled to controls: 0 for no effect and ±100 for the full control effect; potency is read from the fitted curve at half-maximal effect.

SMILES	AmpC inh no detg	RE007 growth inh	AmpC inh detg	AMA1-RON2 inh	Sm TGR inh
CCOc1ccc(CCNC(=O)CS(=O)(=O)Cc2nc(-c3cccc(Cl)c3)oc2C)cc1	·	·	6%	·	-32%
O=[N+]([O-])c1cc(S(=O)(=O)NCCN2CCOCC2)ccc1Sc1nnnn1-c1ccccc1	127%	-9%	?	1%[11.6 µM]	18µM*
COc1ccc(S(=O)(=O)NCC(c2ccc(N(C)C)cc2)N2CCCC2)cc1F (stereo not given)	·	·	19%	·	0%
O=C(NCc1ccco1)/C(=C\c1ccco1)NC(=O)c1ccc(Br)o1	-18%	-19%	?	-3%	28µM*
O=C(O)CCC(=O)N1CCc2cc(S(=O)(=O)NCc3ccc(F)cc3)ccc21	·	·	-13%	·	1%
Fc1ccc(-c2cc(-c3nc(-c4ccccc4)no3)[nH]n2)cc1	·	·	3%	·	2%
Cc1cc(C)cc(N2C(=O)CC(N3CCOCC3)C2=O)c1 (stereo not given)	-9%	-10%	-4%	3%	50µM*
CN(C)c1ccc(NC(=O)C2(c3cccs3)CCOCC2)cc1	·	·	4%	·	-9%
CCN1CCOC(CC(=O)Nc2cccc([N+](=O)[O-])c2)C1=O (stereo not given)	-43%	?	0%	-2%	11µM*
O=C(/C=C/c1ccc(OC(F)F)cc1)OCC(=O)N1CCN(C(=O)c2ccco2)CC1	54%	-13%	-11%	14%	-6%
Cc1cc(N2CCOCC2)ccc1/C=C\[N+](=O)[O-]	-9%	7.9µM*	-2%	0%	20µM*
Cc1cc2oc3c(c(=O)c2cc1C)C(c1ccc(F)cc1)N(CCCN1CCOCC1)C3=O (stereo not given)	190%	4%	-1%	0%	-35%
Cc1nc2ncnn2c(C)c1CCC(=O)NCc1ccccc1Cl	·	·	2%	·	2%
CCOC(=O)CNC(=O)CN1C(=O)CC(c2ccco2)Sc2ccccc21 (stereo not given)	-19%	-14%	-17%	5%	-36%
COc1ccccc1CNC(=O)C(C)n1c(=O)cc(C(F)(F)F)c2c(C)nn(C)c21 (stereo not given)	·	·	27%	·	6%
CC1CCN(c2ccc(NC(=S)NC(=O)c3ccco3)cc2)CC1	-20%	-4%	-4%	-17%	?
Cn1nc(C(=O)Nc2cccc(Cl)c2)cc1C(=O)Nc1cccc(Cl)c1	16µM*	15%	-4%	-2%	-2%
Nc1cccnc1Sc1cccc(Cl)c1	-41%	18µM*	-2%	74%	?
O=C(C1=C[C@@H](c2ccc(Br)cc2)C[C@@H](OCCCCO)O1)N1CCN(Cc2ccc3c(c2)OCO3)CC1	231%	-12%	8%	-16%	-2%
O=C(Nc1ccc(C(=O)N2CCC(N3CCCC3)CC2)cc1)c1ccc(Br)o1	1%	-15%	2%	-16%	25µM*
Cc1c(NC(C)c2ccccc2O)c(=O)n(-c2ccccc2)n1C (stereo not given)	-11%	-10%	2%	-1%	40µM*
O=C(NCC(c1cccs1)N1CCOCC1)c1ccc(Br)o1 (stereo not given)	·	12%	-5%	3%	25µM*
OCCCc1nc2n(n1)C(c1ccccc1Cl)C=C(c1cccs1)N2 (stereo not given)	3%	2%	-12%	27%	28µM*
COc1ccc(-n2sc3c(c2=S)-c2cc(OC)ccc2NC3(C)C)cc1	-31%	-6%	-2%	22µM*	8%
FC(F)(F)c1ccc(C2Nc3cccc4cccc(c34)N2)cc1	-32%	16%	?	-9%	20µM*
SMILES	AmpC inh no detg	RE007 growth inh	AmpC inh detg	AMA1-RON2 inh	Sm TGR inh
Cc1cc(C(=O)CN2CCCC2)c(C)n1-c1ccc(F)cc1	-5%	-9%	9%	5%	45µM*
CCN1CCN(C(=O)C(C)Nc2cc(Cl)c(OC)cc2OC)CC1 (stereo not given)	-19%	-5%	-12%	9%	20µM*
CCc1ccc(NCc2cc3ccc(OC)cc3n(CC(=O)Nc3ccc(C)c(Cl)c3)c2=O)cc1	·	·	12%	·	3%
CC(C)(C)OC(=O)N1CC=C2C(C#N)=C(N)C(C#N)(C#N)C(c3cccs3)C2C1 (stereo not given)	-39%	14%	0%	9%	?
CCc1ccc(-c2nc(CS(=O)CC(=O)NCc3ccccc3)c(C)o2)cc1 (stereo not given)	75%	15%	-2%	-13%	8.9µM*
COc1cc(C2CC(=O)Nc3cc4c(cc32)OCCO4)cc(Br)c1OC (stereo not given)	·	·	9%	·	1%
Cc1ccc(NS(=O)(=O)c2cccc(C(=O)NNC(=O)c3cccn3C)c2)c(C)c1	16µM*	0%	1%	40%	-3%
COc1ccc(S(=O)(=O)Cc2ccc(C(=O)NCc3ccccc3)o2)cc1	-12%	-9%	-7%	-5%	-26%
Cc1ccc(C)c(C(=O)N2CCC(c3nc4c(nnn4Cc4ccccc4)c(=O)[nH]3)CC2)c1	·	·	11%	·	2%
CCOc1cc(C2c3c(n[nH]c3C)C(=O)N2c2ccc(C)cc2)ccc1O (stereo not given)	?	8%	-10%	-11%	18µM*
CCOC(=O)NNC1CC(=O)N(c2ccc(OC)cc2)C1=O (stereo not given)	-13%	-1%	1%	9%	0%
O=C(CCc1nc(-c2ccccc2)no1)NCc1ccco1	-35%	4%	-13%	-10%	45µM*
CCOc1cc(/C=N/Nc2ncnc(Cl)c2N)ccc1O	-21%	·	2%	34%	-26%
COc1ccc(CCn2c(-c3ccco3)nc3nc4ccccc4nc32)cc1	12%	-6%	-12%	-4%	50µM*
CC1(C)CC(NC(=O)c2ccc(-c3ccc([N+](=O)[O-])cc3)o2)CC(C)(C)N1	-5%	2%	5%	0%	40µM*
O=C(CC1C(=O)N(c2ccccc2)C(=O)N1Cc1ccc2c(c1)OCO2)Nc1ccccc1 (stereo not given)	·	·	-1%	·	-4%
O=C(NNS(=O)(=O)c1ccccc1F)c1cc(-c2ccccc2)n[nH]1	-39%	7%	5%	10%	-5%
CC(C)C(Cl)=NOC(=O)Nc1ccc(S(N)(=O)=O)cc1	·	16µM*	·	-3%	·
O=[N+]([O-])c1cc(C(F)(F)F)ccc1NC1CCN(Cc2ccccc2)CC1	10%	-17%	0%	13µM*	1%
CCc1cccc(N2C(=O)CSC23C(=O)N(Cc2ccccc2F)c2ccccc23)c1 (stereo not given)	·	·	18%	·	2%
O=C(c1ccc2c(c1)N(Cc1ccc(F)cc1)C(=O)c1ccccc1S2(=O)=O)N1CCCCCC1	·	·	-10%	·	-13%
Cc1ccc(/C=C/C(=O)N2CCN(c3ccc(F)cc3)CC2)o1	-7%	·	-7%	0%	50µM*
Cc1ccccc1-c1nn2c(=O)cc(CN3CCN(C(=O)c4ccc(C(C)(C)C)cc4)CC3)nc2s1	·	·	-8%	·	-13%
